Several values for one entry are separate records, joined by “and”; a condition that tells them apart may be missing. Identical values can stand only once. Hit rate of the full screen: of about 5,500 compounds, about 2,000 (36%) were called active. Roughly 18% stayed inconclusive and do not appear here. Rule as the data show it: active = normalized growth mostly below about 0.91 (no sharp cut-off); inconclusive = no clear call, values can overlap the other calls; inactive = mostly above about 0.92. The list shows a part of the results.
Assay: chemical genetic growth profiling, strain panel (AID 1159580);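 also: tested at 20 µM; growth read once vehicle control cultures reached saturation at 30 °C; 1 = growth at the plate median or of vehicle wells; lower values mean less growth of the strain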
Settings: S. cerevisiae deletion strains, growth OD

Measured: normalized growth

CC(C)CCCC(C)C1CCC2C3C[C@@H](O)[C@@]4(O)C[C@@H](O)CC[C@]4(C)C3CC[C@]12C (stereo partly drawn)
active: locus YAL026C, strain drs2, stronger effect = lower value 0.843 | locus YDR137W, strain rgp1, stronger effect = lower value 0.493 | locus YLR262C, strain YPT6 (second series), stronger effect = lower value 0.502
inactive: locus YAL013W, strain DEP1, stronger effect = lower value 1.01 | locus YAL021C, strain ccr4, stronger effect = lower value 0.951 | locus YAL030W, strain snc1, stronger effect = lower value 0.988 | locus YBL061C, strain skt5, stronger effect = lower value 0.986 | locus YBR009C, strain hhf1, stronger effect = lower value 0.972 | locus YBR021W, strain FUR4, stronger effect = lower value 1.06 | locus YBR023C, strain chs3, stronger effect = lower value 0.994 | locus YBR171W, strain sec66, stronger effect = lower value 1.01 | locus YBR229C, strain ROT2, stronger effect = lower value 1.06 | locus YBR231C, strain swc5, stronger effect = lower value 1.01 | locus YBR279W, strain paf1, stronger effect = lower value 1.03 | locus YCL011C, strain gbp2, stronger effect = lower value 0.997 | locus YCL016C, strain dcc1, stronger effect = lower value 0.984 | locus YCL029C, strain bik1, stronger effect = lower value 1.04 | locus YCL061C, strain MRC1, stronger effect = lower value 0.966 | locus YCL069W, strain vba3, stronger effect = lower value 0.984 | locus YCR088W, strain abp1, stronger effect = lower value 1 | locus YDL005C, strain med2, stronger effect = lower value 0.996 | locus YDL035C, strain GPR1, stronger effect = lower value 1.06 | locus YDL040C, strain nat1, stronger effect = lower value 1.01 | locus YDL074C, strain BRE1, stronger effect = lower value 1.08 | locus YDL101C, strain DUN1, stronger effect = lower value 1.03 | locus YDL134C, strain PPH21, stronger effect = lower value 0.985 | locus YDL185W, strain tfp1, stronger effect = lower value 1.02 | locus YDL192W, strain arf1, stronger effect = lower value 0.999 | locus YDR001C, strain nth1, stronger effect = lower value 1 | locus YDR069C, strain doa4, stronger effect = lower value 0.992 | locus YDR101C, strain arx1, stronger effect = lower value 1.03 | locus YDR150W, strain NUM1, stronger effect = lower value 1.03 | locus YDR162C, strain NBP2, stronger effect = lower value 1.03 | locus YDR195W, strain ref2 1.04 | locus YDR297W, strain sur2, stronger effect = lower value 0.986 | locus YDR318W, strain mcm21, stronger effect = lower value 1.02 | locus YDR334W, strain swr1, stronger effect = lower value 1 | locus YDR335W, strain msn5, stronger effect = lower value 1 | locus YDR388W, stronger effect = lower value 1.01 | locus YDR392W, strain spt3, stronger effect = lower value 0.82 | locus YDR502C, strain sam2, stronger effect = lower value 1.02 | locus YEL003W, strain gim4, stronger effect = lower value 0.974 | locus YEL037C, strain rad23, stronger effect = lower value 1 | locus YEL061C, strain CIN8 (second series), stronger effect = lower value 0.999 | locus YER015W, strain faa2, stronger effect = lower value 0.987 | locus YER016W, strain bim1, stronger effect = lower value 0.994 | locus YER110C, stronger effect = lower value 1.03 | locus YER111C, strain swi4, stronger effect = lower value 0.987 | locus YER155C, strain BEM2 (second series), stronger effect = lower value 0.972 | locus YER155C, strain BEM2, stronger effect = lower value 1 | locus YER167W, strain BCK2, stronger effect = lower value 1.04 | locus YFR010W, strain ubp6, stronger effect = lower value 1 | locus YGL078C, strain dbp3, stronger effect = lower value 1.02 | locus YGL086W, strain mad1, stronger effect = lower value 1.01 | locus YGL167C, strain pmr1, stronger effect = lower value 1 | locus YGL173C, strain kem1, stronger effect = lower value 0.992 | locus YGL227W, strain vid30, stronger effect = lower value 1 | locus YGL240W, strain doc1, stronger effect = lower value 1.02 | locus YGL248W, strain PDE1, stronger effect = lower value 1.02 | locus YGL253W, strain hxk2, stronger effect = lower value 0.996 | locus YGR078C, strain PAC10, stronger effect = lower value 1 | locus YGR135W, strain pre9, stronger effect = lower value 0.99 | locus YGR252W, strain gcn5, stronger effect = lower value 0.993 | locus YHR013C, strain ard1, stronger effect = lower value 1 | locus YHR027C, strain rpn1, stronger effect = lower value 0.991 | locus YHR030C, strain SLT2, stronger effect = lower value 1.02 and 1.06 | locus YHR079C, strain IRE1 (second series), stronger effect = lower value 1.01 | locus YHR079C, strain IRE1, stronger effect = lower value 1.04 | locus YHR094C, strain hxt1, stronger effect = lower value 1.02 | locus YHR129C, strain ARP1, stronger effect = lower value 1.03 | locus YHR142W, strain chs7, stronger effect = lower value 1.02 | locus YHR200W, strain rpn10, stronger effect = lower value 1.02 | locus YIL066C, strain RNR3, stronger effect = lower value 1.02 | locus YIL073C, strain SPO22, stronger effect = lower value 1.04 | locus YIL125W, strain kgd1, stronger effect = lower value 1.02 | locus YIR030C, strain dcg1, stronger effect = lower value 1.01 | locus YJL092W, strain hpr5, stronger effect = lower value 1.01 | locus YJL095W, strain BCK1 (second series), stronger effect = lower value 0.998 | locus YJL095W, strain BCK1, stronger effect = lower value 0.981 and 1.05 | locus YJL115W, strain asf1, stronger effect = lower value 0.994 | locus YJL129C, strain trk1, stronger effect = lower value 1.01 | locus YJL134W, strain LCB3, stronger effect = lower value 1.03 | locus YJL154C, strain vps35, stronger effect = lower value 1 | locus YJL164C, strain tpk1, stronger effect = lower value 0.99 | locus YJL166W, strain qcr8, stronger effect = lower value 0.98 | locus YJL168C, strain set2, stronger effect = lower value 1.01 | locus YJL187C, strain SWE1 (second series), stronger effect = lower value 1.02 | locus YJL187C, strain SWE1, stronger effect = lower value 1 | locus YJR043C, strain POL32, stronger effect = lower value 1.03 | locus YJR066W, strain TOR1, stronger effect = lower value 1.01 | locus YKL009W, strain mrt4, stronger effect = lower value 0.971 | locus YKL068W, stronger effect = lower value 1.01 | locus YKL085W, strain MDH1 (second series), stronger effect = lower value 1.01 | locus YKL085W, strain MDH1, stronger effect = lower value 1.01 | locus YKL160W, strain elf1, stronger effect = lower value 0.998 | locus YKR001C, strain vps1, stronger effect = lower value 1.05 | locus YKR026C, strain gcn3, stronger effect = lower value 1 | locus YKR091W, strain srl3, stronger effect = lower value 1 | locus YLL001W, strain dnm1, stronger effect = lower value 0.949 | locus YLL026W, stronger effect = lower value 0.995 | locus YLL041C, strain sdh2, stronger effect = lower value 1 | locus YLR027C, strain aat2, stronger effect = lower value 0.989 | locus YLR039C, strain RIC1, stronger effect = lower value 0.777 | locus YLR058C, strain SHM2, stronger effect = lower value 1.02 | locus YLR102C, strain apc9, stronger effect = lower value 1.01 | locus YLR113W, strain HOG1, stronger effect = lower value 1.06 | locus YLR221C, strain rsa3, stronger effect = lower value 0.976 | locus YLR258W, strain gsy2, stronger effect = lower value 0.975 | locus YLR262C, strain YPT6, stronger effect = lower value 0.78 | locus YLR268W, strain sec22, stronger effect = lower value 1.05 | locus YLR320W, strain mms22, stronger effect = lower value 0.941 | locus YLR330W, strain CHS5, stronger effect = lower value 1 | locus YLR342W, strain FKS1 (second series), stronger effect = lower value 1.03 | locus YLR342W, strain FKS1, stronger effect = lower value 0.986 | locus YLR357W, strain rsc2, stronger effect = lower value 1.01 | locus YLR370C, strain arc18, stronger effect = lower value 1 | locus YLR371W, strain rom2, stronger effect = lower value 1.02 | locus YLR384C, strain iki3, stronger effect = lower value 0.979 | locus YLR418C, strain cdc73, stronger effect = lower value 1.03 | locus YML016C, strain PPZ1, stronger effect = lower value 1.05 | locus YML032C, strain rad52, stronger effect = lower value 0.977 | locus YML120C, strain ndi1, stronger effect = lower value 0.996 | locus YML124C, strain tub3, stronger effect = lower value 1.02 | locus YMR058W, strain fet3, stronger effect = lower value 0.996 | locus YMR078C, strain ctf18, stronger effect = lower value 1.02 | locus YMR125W, strain sto1, stronger effect = lower value 1.02 | locus YMR129W, stronger effect = lower value 0.989 | locus YMR205C, strain PFK2, stronger effect = lower value 0.954 | locus YMR223W, strain ubp8, stronger effect = lower value 1 | locus YMR231W, strain pep5, stronger effect = lower value 0.99 | locus YMR307W, strain GAS1, stronger effect = lower value 1.06 | locus YNL067W, strain RPL9B, stronger effect = lower value 1.02 | locus YNL071W, strain lat1, stronger effect = lower value 0.999 | locus YNL153C, strain GIM3, stronger effect = lower value 1.02 | locus YNL183C, strain NPR1, stronger effect = lower value 0.992 | locus YNL209W, strain ssb2, stronger effect = lower value 0.994 | locus YNL233W, strain BNI4, stronger effect = lower value 1 | locus YNL248C, strain rpa49, stronger effect = lower value 0.98 | locus YNL250W, strain rad50, stronger effect = lower value 1.02 | locus YNL271C, strain bni1, stronger effect = lower value 1.02 | locus YNL298W, strain CLA4, stronger effect = lower value 1.02 | locus YNL307C, strain MCK1, stronger effect = lower value 1.02 | locus YNL322C, strain KRE1 (second series), stronger effect = lower value 0.986 | locus YNL322C, strain KRE1, stronger effect = lower value 1.01 | locus YNR049C, strain mso1, stronger effect = lower value 1 | locus YNR052C, strain pop2, stronger effect = lower value 0.996 | locus YOL012C, strain htz1 1.32 | locus YOL147C, strain pex11, stronger effect = lower value 1.02 | locus YOR001W, strain rrp6, stronger effect = lower value 0.977 | locus YOR061W, strain CKA2, stronger effect = lower value 1.03 | locus YOR069W, strain VPS5, stronger effect = lower value 1.01 | locus YOR070C, strain gyp1, stronger effect = lower value 0.972 | locus YOR080W, strain dia2, stronger effect = lower value 1 | locus YOR083W, strain WHI5, stronger effect = lower value 0.983 | locus YOR106W, strain vam3, stronger effect = lower value 1.04 | locus YOR136W, strain idh2, stronger effect = lower value 1.02 | locus YOR144C, strain elg1, stronger effect = lower value 1.02 | locus YOR184W, strain ser1, stronger effect = lower value 1.02 | locus YOR231W, strain MKK1, stronger effect = lower value 1.06 | locus YOR265W, strain rbl2, stronger effect = lower value 0.993 | locus YOR270C, strain vph1, stronger effect = lower value 1.02 | locus YOR290C, strain snf2, stronger effect = lower value 0.994 | locus YOR316C, strain cot1, stronger effect = lower value 1.02 | locus YPL051W, strain arl3, stronger effect = lower value 0.956 | locus YPL078C, strain atp4, stronger effect = lower value 0.987 | locus YPL106C, strain sse1, stronger effect = lower value 1.01 | locus YPL240C, strain hsp82, stronger effect = lower value 1 | locus YPL256C, strain CLN2, stronger effect = lower value 1.05 | locus YPR119W, strain clb2, stronger effect = lower value 1.02 | locus YPR141C, strain kar3, stronger effect = lower value 1.02 | locus YPR163C, strain tif3, stronger effect = lower value 1.01 | locus YPR167C, strain met16, stronger effect = lower value 1.03 | strain wtn01, stronger effect = lower value 1.07

— PubChem BioAssay AID1159580 (chemical genetic matrix, 2015)
